Measurements as given in PubChem BioAssay (NCI).
This is part of a sample that, as a whole, favours compounds with a hit. Of some 79,000 tested, about 15% had one in any assay. A number with no mark means an inactive call. Activity calls are given as the source filed them. No stated cut-off is given here; in the data, active means growth inhibition above about 70%; inactive means the rest.

Tests used:
[1] = NCI Yeast Anticancer Drug Screen. Data for the rad50 strain (AID 155);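 further: 0% = growth of vehicle-only cultures of the same strain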; conditions: S. cerevisiae rad50 strain growth inhibition, hits give high values
Summary of the method: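 Cells are treated with compound, grown, and their growth is then scored against vehicle-only cultures of the same repair-deficient yeast strain.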

[2] = NCI Yeast Anticancer Drug Screen. Data for the mec2-1 strain (AID 157); conditions: S. cerevisiae mec2-1 strain, hits give high values
Summary of the method: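 Readout is yeast growth inhibition, normalised to vehicle-treated controls, in the mec2-1 strain exposed to compound.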

[3] = NCI Yeast Anticancer Drug Screen. Data for the sgs1 mgt1 strain (AID 161);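 further: 0% = growth of cultures given vehicle only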; conditions: S. cerevisiae sgs1 mgt1 strain, hits give high values
Summary of the method: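 Percent growth inhibition was derived by comparing compound-exposed mutant yeast with vehicle-exposed cultures. The strain carries alterations in DNA damage repair.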

[4] = NCI Yeast Anticancer Drug Screen. Data for the cln2 rad14 strain (AID 165);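 further: 0% = growth equal to vehicle treated cultures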; conditions: S. cerevisiae cln2 rad14 strain, hits give high values
Summary of the method: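 Relative to vehicle controls, growth inhibition of compound-treated cln2 rad14 yeast was recorded.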

[5] = NCI Yeast Anticancer Drug Screen. Data for the bub3 strain (AID 167); conditions: S. cerevisiae bub3 mutant strain, hits give high values
Summary of the method: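 Part of a panel of yeast mutants defective in DNA damage repair or cell cycle regulation. Each strain is grown with compound, and inhibition is calculated relative to solvent-treated cultures.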

[6] = NCI Yeast Anticancer Drug Screen. Data for the mlh1 rad18 strain (AID 175); conditions: S. cerevisiae mlh1 rad18 strain growth inhibition, hits give high values
Summary of the method: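 Test agents were incubated with a yeast strain of defined genotype (DNA damage repair defect). Inhibition of growth was derived by comparison with vehicle-exposed cultures.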

[7] = at 5.0 µM (retest, dose inferred, filed as 0.5)
[8] = at 50.0 µM (retest, dose inferred, filed as 5.0)

SMILES | growth inhibition [1, 7] | growth inhibition [1, 8] | growth inhibition ([1]; at 50.0 µM) | growth inhibition [2, 7] [%] | growth inhibition [2, 8] | growth inhibition ([2]; at 50.0 µM) | growth inhibition [3, 7] [%] | growth inhibition [3, 8] | growth inhibition ([3]; at 50.0 µM) | growth inhibition [4, 7] [%] | growth inhibition [4, 8] | growth inhibition ([4]; at 50.0 µM) | growth inhibition [5, 7] | growth inhibition [5, 8] | growth inhibition ([5]; at 50.0 µM) | growth inhibition [6, 7] | growth inhibition [6, 8] | growth inhibition ([6]; at 50.0 µM)
COC(=O)c1c2c(cc3c1CC1(Cc4cc5c(c(C)c4C1)CCC5)C3)CCC2 (configuration not stated) | 15% | 12% | -32.5% | 6 | 5% | -46.4% | 9 | 12% | -31.9% | -4 | 13% | -11.1% | 14% | 10% | -13.1% | 12% | 11% | -22.9%
CN(C)c1ncnc2c1ncn2C | 29% | 61% | 70.8% (active) | 15 | 81% (active) | 61.4% | 16 | 53% | 59.1% | -1 | 38% | 17.4% | 20% | 98% (active) | 38.7% | 26% | 72% (active) | 61.4%
Cc1cc[n+](C2CCC3(C)C(=CCC4C3CCC3(C)C(C(C)CCCC(C)C)CCC43)C2)cc1 (configuration not stated) | 91% (active) | 97% (active) | 95.8% (active) | 16 | 98% (active) | 96% (active) | 69 | 98% (active) | 98% (active) | 26 | 97% (active) | 64.3% | 75% (active) | 97% (active) | 96.2% (active) | 71% (active) | 97% (active) | 97.7% (active)
Cc1ccc(NCCNCCO)c2c(=O)c3ccccc3sc12 | 27% | 99% (active) | 99.5% (active) | 9 | 100% (active) | 99.6% (active) | 9 | 100% (active) | 99.2% (active) | 8 | 99% (active) | 99.4% (active) | 11% | 99% (active) | 99.5% (active) | 25% | 99% (active) | 99.5% (active)
CCCC(=O)Oc1ccc([N+](=O)[O-])cc1 | 4% | 23% | 28.4% | 2 | 13% | 29% | -1 | 8% | 11.1% | 2 | 6% | 34.9% | 4% | 12% | 4.5% | 4% | 13% | 13.1%
C/C=C/C=N/N(c1nnc(-c2ccccc2)c(-c2ccccc2)n1)S(=O)(=O)c1ccc(C)cc1 | 58% | 58% | 92.2% (active) | 29 | 29% | 91.3% (active) | 36 | 36% | 90.1% (active) | 38 | 38% | 90% (active) | 52% | 52% | 92.3% (active) | 34% | 34% | 91.5% (active)
ClC(Cl)(Cl)C(c1ccccc1)c1ccccc1 | 3% | 30% | 76.8% (active) | 0 | 12% | 38.5% | 3 | 42% | 71.1% (active) | 4 | -3% | -17.2% | -5% | 5% | 16.4% | 16% | 15% | 73.8% (active)
CCCC/C=C1/CCC(CN(C)C)C1=O (configuration not stated) | 7% | 60% | 51.9% | -2 | 48% | 37.4% | 16 | 56% | 81% (active) | 6 | 40% | 46.2% | 14% | 84% (active) | 61.9% | 19% | 69% | 54.2%
Cc1cn(C2OC(CO)C(O)C(O)C2N)c(=O)[nH]c1=O (configuration not stated) | 0% | -2% | 86.5% (active) | 3 | 10% | 70.3% (active) | 1 | 8% | 56.5% | -4 | 0% | 61.6% | -8% | -13% | 93.9% (active) | -4% | -3% | 92.5% (active)
